Source: PubChem BioAssay (NCI)
Compounds without any hit were thinned out: in the full panel of roughly 83,000, 20% have a hit.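 Values shown are percent growth following 48 h exposure of cells in 96-well plates to a single concentration of compound; below 10 was considered active.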 A number with no mark means an inactive call. Active and inactive are the calls of the source.

tested on: HL-60(TB) leukemia; assay: NCI-60 one-dose screen, 48 h (100 = growth as untreated, 0 = no growth, -100 = all killed); settings: 10 µM unless noted

Row | Compound | growth
1 | O=c1[nH]c(CNc2ccc(NCc3c(-c4ccccc4)no[n+]3[O-])cc2)nc2c1cnn2-c1ccccc1 | 63.1%
2 | Cc1ncn(-c2ccc(/C=N/Nc3ccnc4cc(Cl)ccc34)cc2)c1C | -40.4% (active)
3 | CCOC(=O)c1sc(N)c(C(=O)OCC)c1C | 38.5%
4 | O=c1c2cc(-c3ccc(F)cc3F)ccc2n(Nc2ccccc2)c(=O)n1-c1cccc(C(F)(F)F)c1 | -45.5% (active)
5 | CCn1c2ccc(/C=N/N(C)S(=O)(=O)CCN(C)C)cc2c2cc(/C=N/N(C)S(=O)(=O)CCN(C)C)ccc21 | 42.5%
6 | COc1ccc2c(c1)Oc1nc(N)c(C#N)c(N)c1C2Sc1ccc(C)cc1 (stereo not drawn) | -22.3% (active)
7 | CN1CCN(Cc2ccc(NC(=O)c3cncc(C#Cc4cnc5ccc(N6CCN(C)CC6)nn45)c3)cc2C(F)(F)F)CC1 | -31.5% (active)
8 | COc1ccc(C(=O)c2c(N)c(C#N)cn2-c2ccc(Cl)cc2Cl)cc1 | 84.7%
